biological target: AT4G31550 (Arabidopsis thaliana, UniProt Q9SV15 228-325); assay: DPI-ELISA; DPI-ELISA, streptavidin 384-well plate, 1-2 pmol biotinylated dsDNA per well, crude native E. coli extract, anti-His detection; buffer as in Brand et al. [46],; high values mean tight binding; conditions: tags: C-terminal His (pET-DEST42); label: 5' biotin on forward strand; dsDNA, one strand shown
Sequence (Q9SV15 228-325): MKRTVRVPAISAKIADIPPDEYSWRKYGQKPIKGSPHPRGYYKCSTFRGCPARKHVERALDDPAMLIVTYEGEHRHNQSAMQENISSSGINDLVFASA

| Sequence | binding signal [absorbance] |
| --- | --- |
| AAAAAAGAGAATTGTCAGTGCCCAACAAAA | 0.705 ± 0.106 |
| AAAAAAGGGAGTCATGCTTCTTGTTTAAAA | 0.645 ± 0.0919 |
| AAAAAAGCGGTAGATGCGCAACTGTGAAAA | 0.6 ± 0.127 |
| AAAAAATTGGCACACATGATCTCGGGAAAA | 0.56 ± 0.113 |
| AAAAAAACTATAGTCTTTGTCATGATAAAA | 0.64 ± 0.0707 |
| AAAAAAAGGTTTGGGCTTCACGTTATAAAA | 0.725 ± 0.12 |
| AAAAAACGCTCCGTTTTTGCAATGCGAAAA | 0.61 ± 0.0707 |
| AAAAAAATTGTATCATACTTCAGTTGAAAA | 0.61 ± 0.0707 |
| AAAAAACTACAACCTGCGCGGTGGTCAAAA | 0.775 ± 0.0636 |
| AAAAAAATTCATGCTATTTAACCTTAAAAA | 0.745 ± 0.0919 |
| AAAAAAGGCCTTCGCTCGTGTTTACGAAAA | 0.4 ± 0.0424 |
| AAAAAATCGGGCCCCGTTAGCACTCTAAAA | 0.665 ± 0.12 |
| AAAAAAATTTTTAGTTTTAATTTTGGAAAA | 0.615 ± 0.106 |
| AAAAAAATCTTTGCGTCGAGATTCTTAAAA | 0.59 ± 0.0707 |

From article PMC3795721, “Screening for Protein-DNA Interactions by Automatable DNA-Protein Interaction ELISA”
